According to PMC4336329 (PLoS ONE, 2015):
Out of some 310,000 compounds screened, about 14,000 (4.5%) showed an effect of 50% or more. Effects have a minus sign here. The sample holds strong results, similar compounds and a random draw of the others, so the mix is not that of the screen.

What follows are compounds tested against human ether-à-go-go-related gene (hERG) potassium channel (human, UniProt Q12809) (assay: primary screen, population patch clamp on CHO cells stably expressing hERG; higher = less effect of the substance).
Chain of human ether-à-go-go-related gene (hERG) potassium channel (Q12809 whole entry, looked up): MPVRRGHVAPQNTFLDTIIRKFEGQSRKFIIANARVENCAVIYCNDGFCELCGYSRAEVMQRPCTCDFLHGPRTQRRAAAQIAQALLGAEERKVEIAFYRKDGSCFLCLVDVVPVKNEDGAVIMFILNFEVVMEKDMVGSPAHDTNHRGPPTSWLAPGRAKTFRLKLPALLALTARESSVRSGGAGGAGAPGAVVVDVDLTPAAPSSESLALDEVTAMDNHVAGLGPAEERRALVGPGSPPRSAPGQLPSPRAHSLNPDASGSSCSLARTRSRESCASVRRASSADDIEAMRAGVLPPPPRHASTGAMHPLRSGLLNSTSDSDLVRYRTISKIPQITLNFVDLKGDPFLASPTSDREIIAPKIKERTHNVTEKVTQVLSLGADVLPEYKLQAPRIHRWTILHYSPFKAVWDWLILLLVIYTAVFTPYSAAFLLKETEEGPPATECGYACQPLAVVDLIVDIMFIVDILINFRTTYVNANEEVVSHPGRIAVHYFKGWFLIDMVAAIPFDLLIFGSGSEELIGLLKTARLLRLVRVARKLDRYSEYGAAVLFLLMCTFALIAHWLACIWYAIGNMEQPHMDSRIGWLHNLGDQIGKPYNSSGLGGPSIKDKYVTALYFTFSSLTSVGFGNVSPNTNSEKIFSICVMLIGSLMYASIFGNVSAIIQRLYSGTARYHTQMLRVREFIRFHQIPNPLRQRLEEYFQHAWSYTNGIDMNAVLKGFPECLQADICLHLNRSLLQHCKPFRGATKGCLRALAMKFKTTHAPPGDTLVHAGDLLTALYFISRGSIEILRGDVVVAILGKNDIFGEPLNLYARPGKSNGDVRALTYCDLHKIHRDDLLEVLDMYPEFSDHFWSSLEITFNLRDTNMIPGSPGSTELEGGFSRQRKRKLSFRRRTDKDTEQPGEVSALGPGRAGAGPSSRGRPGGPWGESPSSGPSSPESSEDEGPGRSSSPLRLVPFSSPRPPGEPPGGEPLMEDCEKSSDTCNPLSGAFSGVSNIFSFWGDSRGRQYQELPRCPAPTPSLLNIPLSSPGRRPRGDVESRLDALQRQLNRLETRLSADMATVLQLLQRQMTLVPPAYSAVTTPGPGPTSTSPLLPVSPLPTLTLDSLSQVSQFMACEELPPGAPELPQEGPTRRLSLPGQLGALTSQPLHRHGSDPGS
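Also: peak tail current of the secondary pulse compared with the same well before compound.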

Going from CCc1nc(N[C@@H](Cc2c[nH]c3ccccc23)C(=O)O)c2oc3ccccc3c2n1 to COc1cccc(C(=O)NC(C)c2cccc3ccccc23)c1OC (stereo not shown), the “hERG current change (%, negative = inhibition) at 10uM” value falls from 8.39% to -10.4%.

Compared with CC(C)(C)c1ccc(-c2cc(C(=O)NNC(=O)Nc3ccccc3)c3ccccc3n2)cc1, O=C(Nc1cccc(NC(=O)c2ccc(Br)cc2)c1)c1ccccc1 is higher in “hERG current change (%, negative = inhibition) at 10uM” value: 13.6% for the first, 18% for the second.

Compared with CCC(C)[C@H]1COCCS(=O)(=O)N1Cc1ccccc1F (stereo partly shown), Cc1cc(-c2ccc(C)c(S(=O)(=O)NCC3CCN(Cc4cccc(F)c4)CC3)c2)on1 is lower in “hERG current change (%, negative = inhibition) at 10uM” value: -18.5% for the first, -39.1% for the second.

First: Cc1cc(-c2ccc(C)c(S(=O)(=O)NCC3CCN(Cc4ccc(F)cc4)CC3)c2)on1
Second: COc1ccc(-c2cc(C)no2)cc1S(=O)(=O)NCC1CCN(Cc2cc(C)ccc2C)CC1
The “hERG current change (%, negative = inhibition) at 10uM” value of the first is higher: -66.2% for the first, -72% for the second.

Going from COc1ccc(-c2cc(C)no2)cc1S(=O)(=O)NCCCN1CCCCCC1 to COc1ccccc1CN1CCC(CNS(=O)(=O)c2cc(-c3cc(C)no3)ccc2OC)CC1, the “hERG current change (%, negative = inhibition) at 10uM” value falls from -17.4% to -58.2%.

Compared with COc1ccc(CNS(=O)(=O)c2cc(-c3cc(C)no3)ccc2OC)cc1OC, CCOc1ccccc1CNS(=O)(=O)c1cc(-c2cc(C)no2)ccc1OC is lower in “hERG current change (%, negative = inhibition) at 10uM” value: 2.57% for the first, -18.4% for the second.

Compared with COc1ccccc1CNS(=O)(=O)c1cc(C)ccc1OC, CCc1ccc(-c2cc(C)no2)cc1S(=O)(=O)NCc1ccccc1OC is lower in “hERG current change (%, negative = inhibition) at 10uM” value: 9.32% for the first, -15.8% for the second.

Going from COc1ccc(-c2onc(C)c2C)cc1S(=O)(=O)NCCc1ccco1 to COc1ccccc1CN1CCC(CNS(=O)(=O)c2cc(-c3onc(C)c3C)ccc2OC)CC1, the “hERG current change (%, negative = inhibition) at 10uM” value falls from -41.8% to -76.7%.

Going from CCc1ccc(-c2cc(C)no2)cc1S(=O)(=O)N1CCCN(Cc2ccc(F)cc2)C1 to COc1ccc(S(=O)(=O)N2CCCC(C(=O)NCc3ccccc3)C2)cc1 (stereo not shown), the “hERG current change (%, negative = inhibition) at 10uM” value rises from 5.62% to 23.7%.

Compared with CCCC(CCC(=O)Nc1ccn(-c2ccccc2)n1)C(=O)O (stereo not shown), CN(C)C=O.CN(C)c1ccc(/C=C/c2nc3ccccc3c(=O)n2-c2ccc(C(=O)O)cc2)cc1 is higher in “hERG current change (%, negative = inhibition) at 10uM” value: 4.5% for the first, 19.8% for the second.

Going from C=CCn1c(SCC(N)=O)nnc1-c1ccccc1O to CCOc1ccc(CCN2CN(CC)CNC2=S)cc1OCC, the “hERG current change (%, negative = inhibition) at 10uM” value falls from 0.103% to -0.457%.
